B2AR ag: beta2AR agonists driving receptor internalization, primary screen, cell-based, FAP fluorogen, flow cytometry | Beta-2 adrenergic receptor (Homo sapiens), P07550 | Am2.2-beta2AR cells | response, % (test concentration not listed) | actives 0.43% (n = 340,000);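 active means response above a set limit, near 3 SD of response in nonfluorescent compounds, cut at about 42% in these data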
Target sequence (P07550 whole entry, looked up): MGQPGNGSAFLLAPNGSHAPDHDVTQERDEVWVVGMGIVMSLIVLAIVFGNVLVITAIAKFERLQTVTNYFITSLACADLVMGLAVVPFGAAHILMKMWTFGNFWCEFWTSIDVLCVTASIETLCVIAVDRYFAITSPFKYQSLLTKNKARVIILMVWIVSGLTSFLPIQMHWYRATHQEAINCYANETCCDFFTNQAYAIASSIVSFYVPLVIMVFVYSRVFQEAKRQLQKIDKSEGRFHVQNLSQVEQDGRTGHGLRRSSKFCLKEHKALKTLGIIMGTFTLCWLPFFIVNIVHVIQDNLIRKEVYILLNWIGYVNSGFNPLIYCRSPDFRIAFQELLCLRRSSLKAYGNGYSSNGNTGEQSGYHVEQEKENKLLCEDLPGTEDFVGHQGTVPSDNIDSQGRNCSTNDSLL
PfHsp90 yeast 2: growth inhibition of PfHsp90-expressing yeast, primary screen, antimalarial PfHsp90 inhibitor project, S. cerevisiae, BacTiter-Glo luminescence, single point, set 2; AID 504621, 2011; actives 0.32% (n = 310,000); BacTiter-Glo ATP, 48 h; yeast lacking PDR1 and PDR3 efflux regulators; inhibition, % at 9.4 µM;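 active means every replicate shows inhibition above about 80%, whatever the replicate mean, limit read from the data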;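 further: 0% = DMSO neutral controls and 100% = 20 µM radicicol positive controls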
tim10-1 inh: growth inhibitors of tim10-1 mutant yeast, primary screen, luminescence, uHTS | actives 2.2% (n = 330,000) | inhibition, % at 20 µM | S. cerevisiae tim10-1 ts strain growth, BacTiter-Glo, 24 h;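 active means inhibition of at least 40%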;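 further: mutant grown at 25 °C; 0% = DMSO wells with yeast and 100% = wells holding no yeast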
tim23-1 inh: growth inhibitors of tim23-1 mutant yeast, primary screen, luminescence, uHTS; S. cerevisiae tim23-1 growth, BacTiter-Glo luminescence, 24 h; inhibition, % at 20 µM; actives 1.3% (n = 330,000); AID 463212, 2010;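 active means growth inhibition of the mutant yeast at or above 50%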;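 further: temperature-sensitive mutant grown at 25 °C; plate controls were DMSO-treated mutant yeast for no effect and medium wells lacking yeast for full effect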
TIM10 inh: growth inhibitors of isogenic TIM10 control yeast, primary screen, counter-screen for tim10-1 yeast inhibitor project, luminescence, uHTS; S. cerevisiae TIM10 strain growth, BacTiter-Glo luminescence, 24 h; inhibition, % at 10 µM; actives 1.4% (n = 330,000);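 active means inhibition of 40% or more at the single tested concentration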;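 further: wild-type TIM10 isogenic control strain grown at permissive 25 °C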
TIM10 conf: growth inhibitors of wild-type TIM10 yeast, confirmation, counter-screen for tim10-1 synthetic lethality project, single concentration, luminescence, S. cerevisiae | actives 63% (n = 4,600) | S. cerevisiae tim10 strain growth, BacTiter-Glo luminescence, 24 h | shares compounds with TIM10 inh | AID 463215, 2010 | inhibition, % at 10 µM;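 active means inhibition of yeast growth at or above a set limit in either of two replicates at 10 µM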;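 further: this counterscreen used the strain with wild-type TIM10; 0% = yeast with DMSO and 100% = medium wells lacking yeast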
tim23-1 conf: tim23-1 mutant yeast growth inhibitors, confirmation, luminescence, single concentration | shares compounds with tim23-1 inh | S. cerevisiae tim23-1 growth, BacTiter-Glo luminescence, 24 h | inhibition, % at 20 µM | actives 83% (n = 4,400) | AID 463218, 2010;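 active means inhibition above about 39% in either of two replicate wells at 20 µM, limit read from the data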;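 further: temperature-sensitive tim23-1 mutant grown at 25 °C; 0% = DMSO wells with yeast and 100% = medium wells without yeast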
An asterisk follows results filed as active; . = not tested or not shown. The list is not random: actives were taken first. Their share in the collection is about 3.8%.

SMILES	B2AR ag	PfHsp90 yeast 2	tim10-1 inh	tim23-1 inh	TIM10 inh	TIM10 conf	tim23-1 conf
CCc1ccc2[nH]c(=O)c(C(c3nnnn3Cc3ccco3)N3CCC(C)CC3)cc2c1 (centres undefined)	3	-14	31	25	41*	20	.
CC(C)COc1ccc(CNC(=S)Nc2ccccc2)cc1Cl	-12	18	22	12	26	.	.
O=C(O)CCC(=O)/C=C/c1ccccc1	1	-4	32	31	0	.	.
Cc1ccc2ccc(C3C(=O)c4ccccc4C3=O)nc2c1	36	-14	12	27	61*	66*	.
C[C@@H](NC(=O)/C(C#N)=C/c1ccc(O)c(O)c1)c1ccccc1	12	-17	9	21	3	.	.
O=C(/C=C/c1ccccc1)Nn1c(-c2cccs2)nc2ccccc2c1=O	-3	.	16	10	16	.	.
COc1ccccc1CC(=O)N1CCCC(CCC(=O)NCc2ccccc2F)C1 (centres undefined)	-8	11	16	7	5	.	.
Cc1ccc(C2(C)NC(=O)N(CC(=O)NCCN3C(=O)S/C(=C\c4cccnc4)C3=O)C2=O)cc1 (centres undefined)	-2	-2	.	.	.	.	.
COc1ccccc1[C@]1(C)ON(c2ccccc2C(F)(F)F)C1=O	35	-23	-51	69*	63*	58*	-55
CC(C)N(CCn1c(SCC(=O)Nc2cccnc2Cl)nc2ccccc2c1=O)C(C)C	-27	-13	10	1	11	.	.
CCCCn1c(N)c(N(CCOC)C(=O)CSc2n[nH]c(-c3ccc(OC)cc3)n2)c(=O)[nH]c1=O	5	10	5	13	4	.	.
Cc1cc(-c2ccccc2)nc(N/N=C/c2ccc(O)cc2O)n1	14	-5	35	64*	57*	61*	70*
COc1ccc(OC)c(N/C=C/C(=O)c2ccccc2)c1	2	-19	-2	62*	44*	26	83*
Cc1ccc(C)c(C(=O)Nc2cc(C)nn2-c2nc(C)cc(C)n2)c1	-2	-25	9	54*	43*	43*	48*
CC(C)c1ccc(NC(=O)N2CCc3ccccc3C2)cc1	7	12	24	52*	45*	31*	50*
CCOc1ccc(S(=O)(=O)N(CC)CC(=O)N2CCOCC2)cc1C	-4	13	-3	-3	1	.	.
Nc1ccc(-c2nc(-c3ccccc3)nc3ccccc23)cc1	-10	-2	37	67*	56*	54*	57*
Cc1[nH]c2ccccc2c1C(=O)/C=C\c1ccccc1Cl	3	9	30	47	43*	12	.
COc1ccc(-c2cn3cc(C)ccc3n2)cc1F	-10	18	27	36	61*	57*	.
CC(=O)c1ccsc1-c1c(C)cc2oc(=O)cc(-c3ccccc3)c2c1C	10	-31	9	33	-5	.	.
CCOC(=O)CC(=O)CSc1nc2c(C)c(C)ccc2cc1C	5	.	31	16	31	.	.
CCSc1ccc(/C(N)=N/OC(=O)c2cccs2)cn1	-13	6	35	61*	63*	63*	74*
Cc1[nH]nc(-c2cccnc2)c1N=NN(C)C	3	5	.	.	.	.	.
CCCCCCC(=O)O	6	6	10	4	7	.	.
Cc1ccc2nc(-c3ccccc3N)[nH]c2c1	-6	22	28	67*	44*	14	31
SMILES	B2AR ag	PfHsp90 yeast 2	tim10-1 inh	tim23-1 inh	TIM10 inh	TIM10 conf	tim23-1 conf
Cc1cc(Br)c(OCc2ccc(C(=O)N/N=C3\CC4CC=CC34)cc2)c(Br)c1 (centres undefined)	2	11	17	45	42*	44*	.
Cc1ccc(/C=N/Nc2nc(C)cc(C)n2)cc1	-5	-10	-12	-18	74*	9	.
CCNS(=O)(=O)c1ccc(NC(=O)c2ccc(Cn3cc([N+](=O)[O-])cn3)o2)cc1	2	4	-7	9	47*	3	.
Cc1cc(C)c(S(=O)(=O)N2CCC(C(=O)NCc3ccc(Cl)cc3Cl)CC2)c(C)c1	-1	127*	29	30	56*	51*	.
O=C(Nc1ccc(-c2cn3ccccc3n2)cc1)c1cccs1	6	9	-4	62*	42*	26	71*
O=C(OCc1ccccc1)N1CCC2CC1c1cc(NCCc3ccccc3)ccc12 (centres undefined)	2	-5	.	.	.	.	.
NNC(=O)c1cc2cc(OC(F)(F)F)ccc2[nH]1	11	25	29	58*	50*	40*	50*
Cc1ccc(O)c(N=Nc2nccs2)c1	-1	112*	26	72*	50*	68*	71*
O=c1c2ccccc2ncn1CCCOc1ccccc1[N+](=O)[O-]	4	13	4	12	-5	.	.
Cc1ccc2nc(N(CCCN(C)C)C(=O)c3ccc(S(=O)(=O)N4CCc5ccccc5C4)cc3)sc2c1	18	5	38	36	45*	29	.
O=C(Nc1nccs1)c1cc2c(s1)CCCCC2	1	47	37	58*	46*	59*	65*
O=C(N/N=C/c1nn(-c2ccccc2)cc1-c1ccccc1)c1ccncc1	-16	-20	39	28	40*	27	.
O=c1cc(-c2ccccc2)nc(Sc2ccc([N+](=O)[O-])cc2[N+](=O)[O-])[nH]1	8	0	21	28	-13	.	.
Cc1ccc(C)c(OCCC(=O)N2CCN(S(=O)(=O)c3ccc([N+](=O)[O-])cc3)CC2)c1	-4	-2	7	7	53*	-8	.
CCCCn1c(-c2csc3c2CCCC3)n[nH]c1=S	.	.	20	34	43*	24	.
O=C1C2CC3N1CCC31c3ccccc3-n3c1c2ccc3=O (centres undefined)	-2	-6	.	.	.	.	.
CC(=O)C1=C(C)NC(SCC(=O)c2ccccc2)=C(C#N)C1CC(C)C (centres undefined)	8	13	8	21	5	.	.
O=C(CCCCCNc1nc(=S)[nH]c2ccccc12)NCCc1c[nH]c2ccccc12	22	4	9	-1	2	.	.

Compound activity deposited in PubChem BioAssay by several laboratories.
